Consider seven compounds from PubChem BioAssay (NCI).

Assay in all cases: NCI-60 one-dose screen, 48 h (100 = growth as untreated, 0 = no growth, -100 = all killed)
What all share (conditions): 10 µM unless noted

Experiment [1] has as its system SK-MEL-2 melanoma.
Experiment [2] deals with EKVX NSCLC.
The subject of experiment [3] is SN12C renal.
For experiment [4], the system named is UO-31 renal.
The test system of experiment [5] is TK-10 renal.
In experiment [6] the test system is ACHN renal.
Experiment [7] deals with CAKI-1 renal.
Experiment [8] concerns A498 renal.
The subject of experiment [9] is CCRF-CEM leukemia.
In experiment [10] the test system is MOLT-4 leukemia.
For experiment [11], the system named is SR leukemia.
Experiment [12] deals with RPMI-8226 leukemia.
In experiment [13] the test system is OVCAR-8 ovarian.
The subject of experiment [14] is OVCAR-5 ovarian.
The subject of experiment [15] is OVCAR-4 ovarian.
For experiment [16], the system named is SK-OV-3 ovarian.
For experiment [17], the system named is IGROV1 ovarian.
The test system of experiment [18] is OVCAR-3 ovarian.
In experiment [19] the test system is HS 578T breast.
In experiment [20] the test system is NCI/ADR-RES ovarian.

Molecules are shown by their SMILES. “And” between values parts separate entries of the source, which are not always exact repeats. Equal values may be shown once. Compounds without any hit were thinned out: in the full panel of roughly 83,000, 20% have a hit.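 Single-dose data. Exposure time 48 hours. Values below 10 considered active.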 The source made the active and inactive calls.

Consider `N#CC1=C(c2ccco2)Nc2c(c(-c3ccccc3)nn2-c2ccccc2)C12C(=O)Nc1ccc(Cl)cc12` (stereo not given), for which the growth in experiment [1] is 80.2% (inactive); in experiment [2] it was 24.2% (inactive); in [3] it was -44.4% (active); in experiment [4], 43.1% (inactive); in experiment [5], -15.4% (active); in experiment [6] it was 8.94% (active). Also, the growth is 33% (inactive) in experiment [7]; 135% (inactive) in [8]; 25% (inactive) in experiment [9]; 34.8% (inactive) in experiment [10]; -2.37% (active) in experiment [11]; 49.8% (inactive) in experiment [12]. Further, the growth in experiment [13] is -29.1% (active); in experiment [14], 53.5% (inactive); in experiment [15], 9.94% (active); in experiment [16], 55.3% (inactive); in experiment [17], 39.2% (inactive); in experiment [18], -27.2% (active). In addition, the values for the growth in [19] and in experiment [20] were -22.9% (active) and -3.42% (active), respectively.
For the compound `CC(=O)Nc1cccc(-n2c(COc3ccc(I)cc3)nc3ccccc32)c1`, the growth in [1] was 82.8% (inactive) and 118% (inactive); in [2] it was 86% (inactive) and 102% (inactive); in [3], 95.7% (inactive) and 111% (inactive); in [4], -67.3% (active) and 90% (inactive); in experiment [5], 102% (inactive) and 104% (inactive); in experiment [6], -78.2% (active) and 116% (inactive). Besides, the growth in experiment [7] is 56.7% (inactive) and 105% (inactive); in [8], 114% (inactive) and 136% (inactive); in experiment [9] it was 90.4% (inactive) and 96.2% (inactive); in [10], 83.6% (inactive) and 102% (inactive); in experiment [11] it was 56.2% (inactive) and 104% (inactive); in [12], 75.8% (inactive) and 110% (inactive). For the same compound, the growth was 97.1% (inactive) and 117% (inactive) in [13]; 103% (inactive) and 113% (inactive) in [14]; 74.9% (inactive) and 109% (inactive) in experiment [15]; 96.8% (inactive) and 111% (inactive) in [16]; 86.1% (inactive) and 113% (inactive) in experiment [17]; 88.8% (inactive) and 87.7% (inactive) in experiment [18]. For the same compound, the growth in [19] was 62.4% (inactive) and 115% (inactive); in experiment [20] it was 76.6% (inactive) and 111% (inactive).
For `Cc1cccc(NCC(=O)N2CCN(c3ncnc4c3cnn4-c3ccccc3)CC2)c1`, the growth is 46.7% (inactive) in experiment [1]; 53.7% (inactive) in [2]; 76.9% (inactive) in [3]; 34.3% (inactive) in experiment [4]; 93.8% (inactive) in experiment [5]; 45.4% (inactive) in experiment [6]. The growth was 47.8% (inactive) in experiment [7]; 108% (inactive) in [8]; 62.7% (inactive) in [9]; 58.2% (inactive) in experiment [10]; 22.7% (inactive) in experiment [11]; 75.7% (inactive) in [12]. Further, the growth in experiment [13] was 65.2% (inactive); in [14] it was 83.8% (inactive); in [15], 51.6% (inactive); in experiment [16] it was 67.1% (inactive); in experiment [17], 59.4% (inactive); in experiment [18] it was 94% (inactive). Also, the growth was 60.4% (inactive) in [19] and 60.6% (inactive) in experiment [20].
`COc1ccc(/C=C/C(=O)c2ccc(OC)c(S(N)(=O)=O)c2)c(C(F)(F)F)c1`: the growth in experiment [1] was 60.8% (inactive); in experiment [2], 14.5% (inactive); in [3], 8.16% (active); in experiment [4], 25.6% (inactive); in experiment [5], 77.9% (inactive); in experiment [6], 9.82% (active). The growth in [7] was 24.7% (inactive); in experiment [8] it was 195% (inactive); in [9], 2.27% (active); in experiment [10], -0.0099% (active); in [11], 0.801% (active); in experiment [12], 3.98% (active). The growth in experiment [13] was 6.69% (active); in experiment [14], 3.65% (active); in experiment [15], 18.6% (inactive); in experiment [16] it was 66.6% (inactive); in [17] it was 1.64% (active); in experiment [18], 15.8% (inactive). The growth was 49.3% (inactive) in experiment [19] and -31.4% (active) in experiment [20].
As to `CC(C)C[C@H](NC(=O)CNC(=O)C[C@H]1O[C@@H]2OC3(C)CC[C@H]4[C@H](C)CC[C@@H]([C@H]1C)[C@@]24O3)B(O)O`, the growth in experiment [1] was -61.9% (active); in experiment [2], 27.3% (inactive); in [3], -39.2% (active); in experiment [4] it was 10.5% (inactive); in experiment [5], 12.1% (inactive); in experiment [6], 6.33% (active). For the same compound, the growth in [7] is 15.8% (inactive); in experiment [8], 21.1% (inactive); in experiment [9] it was -12.4% (active); in experiment [10], 7.31% (active); in experiment [11], 9.06% (active); in experiment [12] it was -11% (active). Moreover, the growth in experiment [13] was 4.17% (active); in experiment [14] it was -32.6% (active); in experiment [15], 18.9% (inactive); in [16] it was 25.7% (inactive); in experiment [17] it was 10.7% (inactive); in experiment [18] it was -33.1% (active). For the same compound, the figures for the growth in [19] and in [20] were -5.03% (active) and 92.6% (inactive), respectively.
Take `CCOc1ccccc1NC(=O)N/C(N)=N/c1nc2ccccc2s1`: the growth is 38.7% (inactive) in experiment [1]; 42.9% (inactive) in experiment [2]; 8.49% (active) in experiment [3]; 44.6% (inactive) in [4]; 63% (inactive) in experiment [5]; 18.5% (inactive) in experiment [6]. For the same compound, the growth in experiment [7] was 17.8% (inactive); in experiment [8], 90.9% (inactive); in [9] it was 0.25% (active); in experiment [10], 7.53% (active); in experiment [11], 5.36% (active); in experiment [12], 0.173% (active). The growth in experiment [13] was -15.2% (active); in experiment [14], 16.9% (inactive); in experiment [15], 33.9% (inactive); in [16] it was 9.18% (active); in experiment [17] it was 22.7% (inactive); in [18], -10.7% (active). Also, the growth is 60.8% (inactive) in experiment [19] and -14.1% (active) in [20].
For the compound `O=C(N/N=C/c1ccc(Cl)cc1)c1ccc(OCc2nc3ccc(Cl)cc3[nH]2)cc1`, the growth in [1] was 47.7% (inactive); in experiment [2] it was 32.1% (inactive); in [3], 30.4% (inactive); in experiment [4], 11.1% (inactive); in experiment [5], 12.4% (inactive); in [6], 28.6% (inactive). Further, the growth in experiment [7] was 73.6% (inactive); in experiment [8], 129% (inactive); in experiment [9] it was 66.7% (inactive); in [10], 15% (inactive); in experiment [11], 3.65% (active); in experiment [12], 40.3% (inactive). The growth is -12.1% (active) in experiment [13]; 35.4% (inactive) in [14]; -8.33% (active) in [15]; 14.5% (inactive) in [16]; 15.4% (inactive) in [17]; -20.3% (active) in experiment [18]. In addition, the values for the growth in [19] and in experiment [20] were 25.2% (inactive) and 45.4% (inactive), respectively.
